From PubChem BioAssay
Calls of active or inactive are those of the source.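 How the source made its calls, unless noted: active means viability at or below 30% in both replicate assays; inconclusive means viability at or below 30% in just one of the two assays; inactive means the rest.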

How the values were obtained:
[1] = SK-BR-3 cell growth inhibitors, pilot screen, 24 h, human (AID 572;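 active means viability at or below 10% of carrier control in both of two separate runs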;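 further: compound exposure lasted between 18 and 24 h rather than exactly 24 h; 100% = carrier-treated control wells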); settings: SK-BR-3 viability, CellTiter-Glo luminescence, at 10 µM, stronger effect = lower value
[2] = HUVEC growth inhibition – cell-based, human, primary screen (AID 575); settings: HUVEC proliferation, CellTiter-Glo luminescence, 72 h; at 10 µM; stronger effect = lower value;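 further: 100% = median of untreated cell wells with 0.1% DMSO on each plate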
[3] = growth inhibitors of H69AR lung tumor, primary screen, human, duplicate replicates (AID 580;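 active means viability at or under a set limit in both replicates, limit being median viability minus 3 SD, cut at about 48% in these data, passing the limit was not always enough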;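 further: 100% = mean luminescence of untreated wells and 0% = no signal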); settings: H69AR lung tumor cells viability, ATP luminescence, 72 h; at 10 µM; stronger effect = lower value
[4] = reversal of MRP1-mediated doxorubicin resistance, pilot screen, H69AR cells, doxorubicin co-treatment (AID 601;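 active means viability loss from added drug above about 55%, and viability with drug at most 40%, in both replicates, limit read from the data, passing the limit was not always enough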); settings: CellTiter-Glo, 72 h, at 10 µM; for differential viability (reversal): stronger effect = higher value
[5] = 384-well plate pilot, post-Golgi transport modulator project, inhibition of yeast transport mutant growth (AID 636; in the data active means inhibition above about 31%); settings: absorbance 615 nm, about 18 h, stronger effect = higher value
[6] = growth suppression of yeast trafficking mutant, preliminary HTS, modulators of trafficking downstream of Golgi apparatus project, 1536-format plate, OD 615 nm (AID 637; in the data active means inhibition above about 30%); settings: yeast transport mutant growth, absorbance 615 nm, 18 h; stronger effect = higher value
[7] = H69AR cells + 2 uM doxorubicin, measured here: viability with 2 uM doxorubicin, stronger effect = lower value
[8] = H69AR cells, compound alone cytotoxicity

SMILES	viability [1]	viability [2]	viability [3]	differential viability (reversal) ([4]; H69AR cells + 2 uM doxorubicin)	viability [4, 7]	viability [4, 8]	inhibition [5]	inhibition [6]
Cc1occc1-c1nc(-c2ccncc2)no1	79% (inactive)	83.2% (inactive)	95.4% (inactive)	2.9% (inactive)	92.5%	95.4%	0.96% (inactive)	-8.87% (inactive)
CCN(CC)CCOC(=O)C1(c2ccc(OC)c(OC)c2)CCCC1	89% (inactive)	99.6% (inactive)	82.7% (inactive)	2.25% (inactive)	80.5%	82.7%	-5.14% (inactive)	1.45% (inactive)
O=C(C1CCCCC1)N1CCC(c2nc3c(nnn3Cc3ccccc3Cl)c(=O)[nH]2)CC1	90% (inactive)	83.6% (inactive)	73.9% (inactive)	–	–	–	-3.24% (inactive)	-9.27% (inactive)
Cn1c(=O)cc(OCCCC(=O)Nc2ccc3c(c2)OCCO3)c2ccccc21	101% (inactive)	85.1% (inactive)	–	-5.2% (inactive)	70.7%	65.5%	-1.04% (inactive)	-6.39% (inactive)
CN(C)c1ccc(O)c2c1CC1CC3[C@@H](N(C)C)C(=O)C(C(N)=O)=C(O)[C@]3(O)C(=O)C1=C2O (stereo partly specified)	92% (inactive)	92.6% (inactive)	–	-6.56% (inactive)	39.2%	32.7%	2.73% (inactive)	29.7% (inactive)
CN(C)CCCN1c2ccccc2Sc2ccc(C(F)(F)F)cc21	4.5% (active)	56.8% (inactive)	–	-39.3% (inactive)	51%	11.7%	–	–
C1CCC(C(CC2CCCCN2)C2CCCCC2)CC1 (stereo unspecified)	2% (active)	2.58% (active)	–	0.29% (inactive)	1.26%	1.55%	–	–
O=C(CN1CCN(Cc2ccc3c(c2)OCO3)CC1)N1CCc2[nH]c3ccc(F)cc3c2C1	96% (inactive)	58.8% (inactive)	–	-8.87% (inactive)	61.4%	52.5%	-2.13% (inactive)	-6% (inactive)
CCOC(=O)C1CCN(CC(=O)Nc2c(C(=O)OC)[nH]c3ccc(Cl)cc23)CC1	103% (inactive)	65.5% (inactive)	–	34.9% (inactive)	23.5%	58.4%	-4.4% (inactive)	3.09% (inactive)
COc1ccc(-c2ccc(-c3noc(-c4cccs4)n3)c(OC)n2)cc1	77% (inactive)	98.8% (inactive)	–	-5.54% (inactive)	70.1%	64.6%	-7.43% (inactive)	-8.73% (inactive)
CCCOc1ccc2nc(NC(=O)OC)[nH]c2c1	95% (inactive)	37.3% (inactive)	–	-30.4% (inactive)	57.3%	26.9%	-0.52% (inactive)	-1.5% (inactive)
Cc1cc(CN2CCN(CCC#N)CC2)c(O)c(C2(C)CCCCC2)c1	106% (inactive)	54.2% (inactive)	–	-12.2% (inactive)	77.1%	64.9%	1.1% (inactive)	39.4% (active)
COc1cc(NC(=O)c2ccco2)c(OC)cc1NC(=O)CCC(=O)Nc1cc(C)cc(C)c1	106% (inactive)	42.5% (inactive)	–	-16.3% (inactive)	69.4%	53.1%	-6.58% (inactive)	-0.95% (inactive)
CC(=O)O[C@@]12CO[C@@H]1C[C@H](O)[C@@]1(C)C(=O)[C@H](O)C3=C(C)[C@@H](OC(=O)[C@H](O)[C@@H](NC(=O)OC(C)(C)C)c4ccccc4)C[C@](O)([C@@H](OC(=O)c4ccccc4)[C@H]21)C3(C)C	130% (inactive)	40.7% (inactive)	–	-79.6% (inactive)	98.8%	19.2%	-4.03% (inactive)	-2.33% (inactive)
CCOC(=O)N1CCC(NC(=O)c2ccc3c(c2)sc2nc(-c4cccc(OC)c4)cn23)CC1	80% (inactive)	52% (inactive)	–	8.43% (inactive)	41.5%	49.9%	-1.95% (inactive)	-0.98% (inactive)
O=C(Nc1cccc(-c2nnc(-c3ccccc3)o2)c1)C1CCCCC1	88% (inactive)	82.8% (inactive)	–	0.7% (inactive)	53.3%	54%	-8.49% (inactive)	3.55% (inactive)
CC1CCN(CCc2nc3cc(NS(=O)(=O)c4ccc(F)cc4)ccc3n2C)CC1	89% (inactive)	77.6% (inactive)	–	-3.08% (inactive)	55.5%	52.4%	-2.33% (inactive)	0.97% (inactive)
COc1ccccc1Nc1nc(N)nc(-c2cc3ccccc3o2)n1	91% (inactive)	78.4% (inactive)	–	-26.4% (inactive)	75.7%	49.3%	-2.97% (inactive)	-4.55% (inactive)
O=C(Nc1ccc(-c2nc3ncccc3o2)cc1)c1ccc(Br)o1	97% (inactive)	104% (inactive)	–	-4.05% (inactive)	53.2%	49.2%	-2.13% (inactive)	-0.36% (inactive)
N#Cc1cc2ccc(N3CCOCC3)cc2cc1C#N	85% (inactive)	4.27% (active)	–	-33.5% (inactive)	76.9%	43.4%	-0.91% (inactive)	-3% (inactive)
COc1cc2cc(C(c3nnnn3C3CCCC3)N3CCCCCC3)c(=O)[nH]c2cc1OC (stereo unspecified)	114% (inactive)	92.3% (inactive)	–	-0.62% (inactive)	59.7%	59.1%	-3.87% (inactive)	-2.91% (inactive)
O=C(c1cc2nc(-c3ccco3)cc(C(F)(F)F)n2n1)N1CCN(c2ccccn2)CC1	101% (inactive)	66.5% (inactive)	–	-11.9% (inactive)	66.1%	54.3%	-3.2% (inactive)	0.18% (inactive)
C=C(C)C1Cc2c(C)nn(-c3nc(C)cc(C)n3)c2C1 (stereo unspecified)	105% (inactive)	71.7% (inactive)	–	-21.4% (inactive)	73.7%	52.3%	-6.58% (inactive)	13.4% (inactive)
COc1ccccc1NC(=O)C1=C(C)NC(SCC(=O)c2ccc(C)cc2)=C(C#N)C1c1ccco1 (stereo unspecified)	81% (inactive)	72.5% (inactive)	–	0.78% (inactive)	16.8%	17.6%	1.1% (inactive)	-3.64% (inactive)
CN1CCN(CCCN2c3ccccc3Sc3ccc(C(F)(F)F)cc32)CC1	91% (inactive)	2.21% (active)	–	-3.17% (inactive)	4.2%	1.03%	1.43% (inactive)	53.8% (active)
